Inconclusive results are not listed. Unmarked numbers belong to inactive results. Calls come from the whole dose curve; as a rule, active = well fitted cell-killing curve with a large enough effect; inconclusive = small, poorly fitted or top-dose-only effect, or effect the other way; inactive = flat fitted curve, though single readings scatter.
What follows are compounds tested on CASKI (assay: Primary qHTS to identify gynecologic anti-cancer compounds using libraries of approved drugs and bioactive compounds (AID 1345084; note: nearly all actives have a fitted effect of over 55% in size)). Details: Gynecologic cancer cell panel viability, ATPlite luminescence, 48 h; series mostly up to 57.5 µM; activity change, negative = cytotoxicity: at the top concentration.
Outline: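 Cells, 1,000 per well, were allowed to settle for 16 h at 37 C before compound addition. Five concentrations were tested for 48 h, and viability was read by ATPlite luminescence after 15 min at room temperature.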
For `Nc1ccc(N)c([N+](=O)[O-])c1`, the “activity change, negative = cytotoxicity” value was 17.6% [at 116 µM]. With `CC(C)n1cnc2c(Nc3cccc(Cl)c3)nc(NCCO)nc21` the “activity change, negative = cytotoxicity” value was -0.0593%. With `COc1ccc(-c2c(C)c(C(=O)NN3CCCCC3)nn2-c2ccc(Cl)cc2Cl)cc1` the “activity change, negative = cytotoxicity” value was -11.4%. `O=C(CC1NCCC[C@H]1O)Cn1cnc2cc(Br)c(Cl)cc2c1=O` (stereo not given in full) was tested, and the “activity change, negative = cytotoxicity” value was -18.5%. `COc1cccc(NC[C@@H](O)Cn2c3ccc(Br)cc3c3cc(Br)ccc32)c1` was tested, and the “activity change, negative = cytotoxicity” value was -0.869%. With `C[C@@H](O[C@H]1OCCN(Cc2n[nH]nc2CN(C)C)[C@H]1c1ccc(F)cc1)c1cc(C(F)(F)F)cc(C(F)(F)F)c1` the “activity change, negative = cytotoxicity” value was -4.24%. For `CC[C@H](C)[C@H]1O[C@]2(CC[C@@H]1C)C[C@@H]1C[C@@H](C/C=C(\C)[C@@H](O[C@H]3C[C@H](OC)[C@@H](O[C@H]4C[C@H](OC)[C@@H](O)[C@H](C)O4)[C@H](C)O3)[C@@H](C)/C=C/C=C3\CO[C@@H]4[C@H](O)C(C)=C[C@@H](C(=O)O1)[C@]34O)O2`, the “activity change, negative = cytotoxicity” value was -1.58%. With `CCC(=O)Nc1cccc(Oc2nc(Nc3ccc(N4CCN(C)CC4)cc3OC)ncc2Cl)c1` the “activity change, negative = cytotoxicity” value was -7.14%. `O=C(Nc1cccc(C(F)(F)F)c1)c1ccccc1NCc1ccncc1` was tested, and the “activity change, negative = cytotoxicity” value was 10.4%. In the case of `COc1cc2nc(-c3cc(F)ccc3O)nc(N[C@@H]3CNC[C@H]3C(C)(C)O)c2cc1OC`, the “activity change, negative = cytotoxicity” value is reported as -2.38%. `Cc1cc(CN)cc(C)c1NC(=O)c1ccc(-c2cc(Cl)ccc2Cl)o1` was tested, and the “activity change, negative = cytotoxicity” value was -30.6%. With `c1ccc(-c2cnc(Nc3ccc(OCCN4CCCC4)cc3)s2)cc1` the “activity change, negative = cytotoxicity” value was -22.3%. For `C=C1C(=O)O[C@@H]2/C=C(/C)CC3C=C(C[C@H](OC(=O)/C(C)=C\C)[C@@H]12)C(=O)O3` (stereo not given in full), the “activity change, negative = cytotoxicity” value was -8.18% [at 38.5 µM]. `CC1(C)SC2C(NC(=O)[C@H](NC(=O)N3CCNC3=O)c3ccccc3)C(=O)N2C1C(=O)O` (stereo not given in full) was tested, and the “activity change, negative = cytotoxicity” value was 2.54%. For `CC1(C)SC2C(NC(=O)[C@H](C(=O)O)c3ccsc3)C(=O)N2C1C(=O)O` (stereo not given in full), the “activity change, negative = cytotoxicity” value was 22.5%. In the case of `COc1ccc(-c2nc(-c3cc(C(F)(F)F)cc(C(F)(F)F)c3)n(Cc3ccc(C(N)=O)cc3)c2-c2ccc(OC)cc2)cc1`, the “activity change, negative = cytotoxicity” value is reported as 3.63%. For `Fc1ccccc1CNCc1ccc(-c2ccnc3[nH]ccc23)cc1`, the “activity change, negative = cytotoxicity” value was 0.287%. For `CCCCc1nc(C)c(CC(=S)N(C)C)c(=O)n1Cc1ccc(-c2ccccc2-c2nn[nH]n2)cc1`, the “activity change, negative = cytotoxicity” value was 11.2%. In the case of `CO[C@@H]1[C@@H](O[C@H]2O[C@@H](C)[C@H](O[C@@H]3C[C@](C)(O)[C@H](O)[C@@H](C)O3)[C@@H](N(C)C)[C@@H]2O)[C@@H](CC=O)C[C@@H](C)[C@@H](O[C@H]2CC[C@H](N(C)C)[C@H](C)O2)/C=C/C=C/C[C@@H](C)OC(=O)C[C@H]1O`, the “activity change, negative = cytotoxicity” value is reported as -2.24%. With `CNc1nc(-c2ccc3c(N)n[nH]c3c2)cc(N2CC(C(=O)NC3CCCCC3)CCC2C)n1` (stereo not given) the “activity change, negative = cytotoxicity” value was -19.4%. For `CNc1cc(OC)c(C(=O)N[C@@H]2CCN(Cc3ccccc3)[C@@H]2C)cc1Cl`, the “activity change, negative = cytotoxicity” value was 1.32%. In the case of `CN([C@H]1c2cc(OCCCC(F)(F)F)ccc2OC(C)(C)[C@@H]1O)S(C)(=O)=O`, the “activity change, negative = cytotoxicity” value is reported as 0.967%. In the case of `CCOC(=O)CCC(=O)O[C@H]1[C@H](O[C@@H]2[C@@H](C)[C@H](O[C@H]3C[C@@](C)(OC)[C@@H](O)[C@H](C)O3)[C@@H](C)C(=O)O[C@H](CC)[C@@](C)(O)[C@H](O)[C@@H](C)C(=O)[C@H](C)CC2(C)O)O[C@H](C)C[C@@H]1N(C)C` (stereo not given in full), the “activity change, negative = cytotoxicity” value is reported as 8.77%. With `COc1cc(-c2cc(-c3cccc(O)c3)cnc2N)cc(OC)c1OC` the “activity change, negative = cytotoxicity” value was -18.3%. `C=C1C(=O)O[C@@H]2C[C@@H](C)[C@]34C[C@]5(C(=O)O[C@H]6CC(C)=C([C@H](C)CCCO)[C@H](OC(=O)C(C)CC)[C@H]65)[C@@H](C(C)=C3C[C@@H]12)[C@H]4OC(C)=O` (stereo not given in full) was tested, and the “activity change, negative = cytotoxicity” value was -5.44% [at 25.3 µM]. With `CC(=O)Nc1ccc(C(=O)Nc2ccccc2N)cc1` the “activity change, negative = cytotoxicity” value was 1.17% [at 25.3 µM]. For `C[C@H](NC(=O)C(C)(C)Oc1ccc(C(F)(F)F)cn1)[C@@H](Cc1ccc(Cl)cc1)c1cccc(C#N)c1`, the “activity change, negative = cytotoxicity” value was -2.29%. For `CN(C)CC(=O)Nc1ccc2[nH]c(=O)c3ccccc3c2c1`, the “activity change, negative = cytotoxicity” value was -2.07%. `CC(CCC1(O)OC2CC3C4CC=C5CC(O[C@@H]6O[C@H](CO)[C@@H](O[C@@H]7O[C@H](CO)[C@@H](O)[C@H](O)[C@H]7O)[C@H](O)[C@H]6O[C@@H]6O[C@@H](C)[C@H](O)[C@@H](O)[C@H]6O)CCC5(C)C4CCC3(C)C2C1C)CO[C@@H]1O[C@H](CO)[C@@H](O)[C@H](O)[C@H]1O` (stereo not given in full) showed an activity change, negative = cytotoxicity of 1.26% [at 11.6 µM]. For `C[C@@H](CN1CCC(n2c(=O)[nH]c3cc(Cl)ccc32)CC1)NC(=O)c1ccc2ccccc2c1`, the “activity change, negative = cytotoxicity” value was 16.5%.

— PubChem BioAssay (NCATS)
% is set by controls: 0 for no effect and ±100 for the full control effect.
